Results from PubChem BioAssay AID896 (National Center for Advancing Translational Sciences (NCATS), 2007).
The other results are listed elsewhere or left out. Records with an inconclusive call do not appear. Active and inactive are the calls of the source. The call rests on the fitted dose curve; in most records, active means well fitted inhibition curve with a large enough effect in the main read-out, with a control signal flat; inconclusive means small, poorly fitted or top-dose-only effect, or a change in a side signal; inactive means no such curve, though single readings can be large or run the other way.

Each molecule was assayed against Caspase-1 (Homo sapiens) (UniProt P29466) (assay: Confirmation Concentration-Response Assay for Allosteric/Competitive Inhibitors of Caspase-1). Settings: purified caspase-1, fluorogenic substrate cleavage; series mostly up to 57.5 µM.
Source text: NIH Molecular Libraries Screening Centers Network [MLSCN]
NIH Chemical Genomics Center [NCGC]
PI Name: Dr. James Wells,
Dr. Enrique Perez-Paya, Dr.Janice Williams, Dr. Dennis Wolan, a person
The caspases (Cysteine Aspartyl Protease) comprise a related family of 14 dimeric proteases that are critical mediators of apoptosis (programmed cell death) and inflammation. The caspases represent an important class of drug targets for stroke, ischemia, cancer and inflammatory diseases. […] One goal of this project was to identify compounds that act as allosteric inhibitors via stabilizing the procaspase form of the enzyme. […]
The biochemical assay was configured using purified caspase 1 at a high enzyme concentration to promote formation of the homodimers and thus facilitate the identification of allosteric inhibitors. […] After initiation of the assay with substrate the plates were rapidly read using an automated robotic system (Kalypsys, Inc.) to maintain consistent timing. […] Product formation was also measured after 1 hour. […]
Caspase 1 was prepared in buffer (50 mM HEPES pH 7.5, 50 mM KCl, 200 mM NaCl, 10 mM DTT, 0.1% CHAPS) at a concentration of 66.6 nM and 3 uL was dispensed to all wells using black solid Kalypsys 1536-well plates. […] The plates were then exposed using 405 nm excitation/520 nm emission filters for 4 sec and read at 20 sec intervals for 3 min. […]

SMILES	outcome
Cc1nc2c(C(=O)NCc3ccc4c(c3)OCO4)c[nH]n2c(=O)c1Cc1ccccc1F	inactive
